Laboratory results from PubChem BioAssay (NCI).
This is part of a sample that, as a whole, favours compounds with a hit. Of some 83,000 tested, about 20% had one in any assay.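 Assay: single dose, 48 h. Readout: percent growth (0 = no net growth; negative = cell death). Active: <10.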 A number with no mark means an inactive call. The source made the active and inactive calls.

Tests used:
Experiment in all cases: NCI-60 one-dose screen, 48 h (100 = growth as untreated, 0 = no growth, -100 = all killed)
Details in all cases: 10 µM unless noted
HCT-15 colon = system: HCT-15 colon
HT29 colon = system: HT29 colon
SNB-75 CNS = system: SNB-75 CNS
SNB-19 CNS = system: SNB-19 CNS
PC-3 prostate = system: PC-3 prostate
SK-MEL-5 melanoma = system: SK-MEL-5 melanoma
UACC-62 melanoma = system: UACC-62 melanoma
LOX IMVI melanoma = system: LOX IMVI melanoma
SK-MEL-28 melanoma = system: SK-MEL-28 melanoma
SK-MEL-2 melanoma = system: SK-MEL-2 melanoma
EKVX NSCLC = system: EKVX NSCLC
SN12C renal = system: SN12C renal
UO-31 renal = system: UO-31 renal
TK-10 renal = system: TK-10 renal
ACHN renal = system: ACHN renal
CAKI-1 renal = system: CAKI-1 renal
A498 renal = system: A498 renal
CCRF-CEM leukemia = system: CCRF-CEM leukemia
MOLT-4 leukemia = system: MOLT-4 leukemia

Row | SMILES | growth (HCT-15 colon) | growth (HT29 colon) | growth (SNB-75 CNS) | growth (SNB-19 CNS) [%] | growth (PC-3 prostate) [%] | growth (SK-MEL-5 melanoma) [%] | growth (UACC-62 melanoma) | growth (LOX IMVI melanoma) | growth (SK-MEL-28 melanoma) [%] | growth (SK-MEL-2 melanoma) [%] | growth (EKVX NSCLC) [%] | growth (SN12C renal) | growth (UO-31 renal) | growth (TK-10 renal) | growth (ACHN renal) | growth (CAKI-1 renal) | growth (A498 renal) | growth (CCRF-CEM leukemia) | growth (MOLT-4 leukemia)
1 | Clc1ccc2c(c1)N(c1ncnc3ccc(-c4cnc5[nH]ncc5c4)cc13)CC2 | 25% | 19.3% | -16.8% (active) | 42.8 | 23.8 | 46.5 | 8.23% (active) | 18.4% | 44.1 | 48.3 | 16.8 | 19.5% | 4.18% (active) | 13.9% | 13% | 11% | -45.2% (active) | 31.9% | 3.68% (active)
2 | Oc1ccc(CCn2c(O)c(/C=C3\CN=c4ccccc4=N3)sc2=S)cc1 | 35.2% | 62% | 23.2% | 82.2 | 60.2 | 88.3 | 58% | 10.2% | 77.5 | 91.5 | 80.8 | 47.5% | 28.9% | 30.8% | 54.3% | 34.3% | 37.3% | 7.79% (active) | 35.9%
3 | COCCn1c(-c2csc(-c3cn(C)c4ccc(OC)cc34)n2)cc2cccnc21 | 7.45% (active) | 5% (active) | 72.4% | 85.3 | 19.2 | 65.2 | 82.1% | -22.6% (active) | 85.1 | 54 | 58.5 | 80.2% | 54.9% | 43.6% | 70.9% | 74.8% | 60.8% | 41.3% | 54.4%
4 | O=c1c2cc(-c3ccccc3)sc2nc2sc(-c3ccccc3)nn12 | 103% | 93.3% | 113% | 102 | 95.1 | 100 | 109% | 107% |  | 107 | 97.4 | 104% | 94.2% | 84% | 117% | 102% | 61.3% | 104% | 102%
5 | Cc1ccc(-c2nc3nc(-c4ccc(F)cc4)nc(N4CCNCC4)c3o2)cc1 | -80% (active) | -78.1% (active) | -2.57% (active) | 40.5 | 14.8 | 96.9 | 91.1% | -92% (active) | 114 | 102 | 127 | -48.7% (active) | 76.7% | -35.8% (active) | -95.5% (active) | 1.35% (active) | 79.5% | -71% (active) | -64.6% (active)
6 | N#Cc1c(-c2ccc(Cl)cc2)nc(NN=Cc2cccc(O)c2)nc1N1CCOCC1 | 44.7% | 69.8% | 46.1% | 86.9 | 63.8 |  | 94.1% | 61.7% | 77.1 | 91.5 | 66.6 | 78.3% | 35.7% | 79% | 60.9% | 60.5% | 75.1% |  | 39.8%
7 | Cn1cc(-c2nonc2-c2c[nH]c3ccc(Br)cc23)c2cc(Br)ccc21 | 28.2% | 20.6% | -11.2% (active) | 42.8 | 43.4 | 70.3 | 53.9% | 24.8% | 59.4 | 73.9 | 33.5 | 66.9% | 24.4% | 39.6% | 14.3% | 24% | 28% | 34.4% | 25.1%
